From PubChem BioAssay (NCI)
The panel holds about 83,000 compounds, 20% with a hit somewhere; the sample as a whole holds those more often.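 48-hour exposure, single concentration, 96-well plates; percent growth endpoint where 0 means no net growth. Active: below 10.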 Values without a mark were called inactive. Calls of active or inactive are those of the source.

These compounds were tested on HL-60(TB) leukemia (assay: NCI-60 one-dose screen, 48 h (100 = growth as untreated, 0 = no growth, -100 = all killed)). Conditions: 10 µM unless noted.

Row | Compound | growth
1 | c1ccc(CSc2ncnc3nc[nH]c23)nc1 | 96.4%
2 | O=C(Nc1cccc(-n2cc(-c3ccncc3)c(-c3cc(O)cc(Cl)c3)n2)c1)Nc1ccc(Cl)c(Cl)c1 | -23.4% (active)
3 | Oc1ccccc1/C=N/Nc1ccc2ccccc2n1 | -8.13% (active)
4 | COc1cccc2c1C(=O)c1c(O)c3c(c(O)c1C2=O)C[C@@](O)(C(=O)COC(=O)c1ccccc1)C[C@@H]3OC1CC(N)C(O)C(C)O1 (stereo not given in full) | -74.8% (active)
5 | Clc1ccc(-c2nnc(-c3ccco3)o2)cc1 | 94.1%
6 | O=C(CCl)Nc1ccc(Cc2ccc(NC(=O)CCl)cc2)cc1 | -18.3% (active)
7 | C=C(c1ccc(OC)c(/C=C/C(=O)c2cc(OC)c(OC)c(OC)c2)c1)c1cc(OC)c(OC)c(OC)c1 | 12.8%
8 | Nc1c(C(=O)c2ccccc2)sc2nc(-c3cccs3)cc(-c3cccs3)c12 | 22%
9 | CC(Br)C(O)c1cc2c(cc1Br)OCO2 (stereo not given) | 105%
10 | COc1ccc(/C=C/C=C\C(=O)c2ccc(-n3ccnc3)cc2)cc1 | 66.9%
11 | CCCCCN(CCCCC)CC(O)c1cc(C)c2ccc3cc(C(C)C)ccc3c2c1 (stereo not given) | -29.6% (active)
12 | COc1cc(C2CC(c3ccc(C)cc3)=NN2C=O)ccc1OCCN(C)C (stereo not given) | 95.3%
13 | COc1ccccc1/C=N/NC1=NC2C(N1)N(C)C(=O)N2C (stereo not given) | 107%
14 | NC(N)=NN=c1c(=O)c2ccccc2c1=O | 95.2%
15 | CCCCCCCCCCC(C(O)c1ccccc1)N1CCCCC1 (stereo not given) | -28.5% (active)
